HSP90 inh: HSP90 refolding inhibition in rabbit reticulocyte lysate; inhibition, % at 5.6 µM; 290,000 compounds, 0.91% hits; luciferase refolding luminescence, 3 h; AID 1789;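 active means inhibition above the screen-wide mean plus 3 SD, computed separately per campaign, cut at about 16% in these data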;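 further: 0% = DMSO wells and 100% = 60 µM geldanamycin wells; inhibitors lower the luminescence because luciferase stays unfolded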
TWEAK Fn14 block: blocks TWEAK-Fn14 interaction in a reporter cell assay | TWEAK-stimulated Fn14 reporter cells, luciferase luminescence, 8 h | inhibition, % at 10 µM | 360,000 compounds, 2% hits; in the data active means inhibition above about 50%
TROY signal inh: TROY signaling inhibition | Q293 LMP1-TROYcd NF-kB luciferase reporter, 4 h | inhibition, % at 10 µM | 360,000 compounds, 0.98% hits;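 active means compounds whose plate-normalised and pattern-corrected inhibition of the luciferase reporter signal at the single screening dose is 50% or more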
LGR2 antag: inhibitors of bursicon-induced Drosophila LGR2 receptor cAMP signaling; HEK293 LGR2, CRE-luciferase, bursicon-stimulated, 4 h; inhibition, % at 9.99 µM; 380,000 compounds, 0.35% hits;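 active means drop in luminescence signal, shown as inhibition above about 50% in the replicate tests, limit read from the data, passing the limit was not always enough; inconclusive means probably only some replicates passing the limit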;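 further: agonist challenge used bursicon conditioned medium at about half maximal strength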
The depositor's hits bear a star; ? = inconclusive; / = not tested or not shown. Shown are actives, neighbours in structure and some others; about 2.2% of the full set was active somewhere.

SMILES | HSP90 inh | TWEAK Fn14 block | TROY signal inh | LGR2 antag
C[C@@H]1CN([C@@H](C)CO)C(=O)Cc2cc(NC(=O)Nc3cccc4ccccc34)ccc2O[C@H]1CN(C)C(=O)Nc1ccc(F)cc1 | / | / | / | -9
CO[C@H]1CN(C)C(=O)c2cc(NC(=O)Nc3cc(F)ccc3F)ccc2OC[C@H](C)NC[C@@H]1C | / | / | / | 23
Cc1nn(C(=O)c2c(-c3ccccc3)noc2C)c(C)c1N=Nc1cc(C(F)(F)F)cc(C(F)(F)F)c1 | 6 | 21 | 68* | -7
COc1ccccc1NC(=O)N[C@H]1CC[C@H](CC(=O)NCc2ccc(Cl)c(Cl)c2)O[C@H]1CO | / | / | / | 3
COc1ccccc1CNC(=O)C[C@@H]1C[C@H]2c3cc(NC(=O)CC4CC4)ccc3O[C@H]2[C@@H](CO)O1 | / | / | / | 1
Cc1cc(Cl)ccc1OCC(=O)N1CCCN(C(=O)COc2ccc(Cl)cc2C)CC1 | -3 | 30 | 47 | 6
COc1ccc2c3c(n(C)c2c1)[C@H](CO)N(C(=O)Nc1ccc(F)cc1)CC31CCN(C(=O)NC2CCCC2)CC1 | / | / | / | -1
Cc1ccc(NC(=O)/C(Cl)=C\c2ccccc2)cc1 | / | 42 | -5 | 41
Cc1nn2cc(-c3ccc(Cl)cc3)nc2s1 | 5 | 63* | -5 | /
O=C(Nc1ccccc1C(F)(F)F)N1CCC(N2CCCCC2)CC1 | 1 | 84* | / | /
CCc1c(C)nc2ccc(Br)cc2c1SCCC#N | 1 | 79* | 48 | 31
C[C@H]1CN([C@@H](C)CO)S(=O)(=O)c2ccc(-c3cncnc3)cc2O[C@@H]1CN(C)Cc1ccncc1 | / | / | / | 14
Cn1c(NCc2ccco2)nc2c1c(=O)n(Cc1ccc(Cl)c(Cl)c1)c(=O)n2C | 0 | 50* | 29 | /
CC(C)c1ccc(C2C3=C(CC(C)(C)CC3=O)NC3=C2C(=O)c2ccccc23)cc1 (stereo not drawn) | 0 | 61* | 36 | 36
Cc1cc(NC(=O)c2ccccc2NS(=O)(=O)c2c(C)c(C)cc(C)c2C)no1 | 1 | 38 | 53* | /
COc1ccc(O)c(/C=N/Nc2nc(Nc3ccccc3)nc(-n3nc(C)cc3C)n2)c1 | 6 | 60* | -28 | /
C=C(C)c1cccc(C(C)(C)NC(=O)Nc2cc(C)ccn2)c1 | -6 | 44 | 52* | /
CCC1CCCCN1CC(=O)c1c(C)[nH]c2ccc(OC)cc12 (stereo not drawn) | -2 | 85* | -3 | -8
O=C(NCc1cccnc1)/C(=C\c1ccc(-c2cccc(Cl)c2)o1)S(=O)(=O)c1ccccc1 | 7 | 104* | 78* | 87*
Cc1cccc(C(=O)NC(=S)Nc2ccc(S(=O)(=O)N3CCCCC3)cc2)c1 | 3 | 51* | 2 | /
Cc1noc(C)c1COC(=O)c1cccc(S(=O)(=O)N2c3ccccc3CC2C)c1 (stereo not drawn) | 6 | 53* | 19 | /
CCNC(=O)C[C@H]1CC[C@H]2[C@H](COc3ccc(NC(=O)c4cccc(C(F)(F)F)c4)cc3C(=O)N2C)O1 | / | / | / | 10
Cc1ccc(Cl)cc1NS(=O)(=O)c1ccccc1 | / | -3 | -11 | -9
COc1ccc2[nH]c(=O)c(CN(CCO)S(=O)(=O)c3ccc(C)cc3)cc2c1 | 0 | 7 | -7 | -5
Cc1nc(SCc2nc3cc(Cl)c(F)cc3[nH]2)c2oc3ccccc3c2n1 | / | 53* | 6 | 18
SMILES | HSP90 inh | TWEAK Fn14 block | TROY signal inh | LGR2 antag
O=C(C[C@H]1C=C[C@H](NS(=O)(=O)c2ccccc2)[C@H](CO)O1)N1CCN(c2ccccc2)CC1 | / | / | / | 10
CN1CCC(=NNC(=O)CN(c2cccc([N+](=O)[O-])c2)S(=O)(=O)c2ccccc2)CC1 | -1 | -16 | -18 | -14
COC(=O)c1ccc(COc2cccc3c2CCN(Cc2ccccc2)C3=O)o1 | -4 | 35 | 28 | 11
Cc1ccc(NC2Sc3ccccc3NC2=O)cc1 (stereo not drawn) | 2 | 56* | 9 | 48
O=[N+]([O-])c1ccc(NS(=O)(=O)c2ccc(Cl)c(Cl)c2)cc1 | / | 44 | 55* | 7
COc1ccc(S(=O)(=O)N(C)C[C@H]2Oc3ccc(NC(=O)Nc4ccc(C(F)(F)F)cc4)cc3C(=O)N([C@H](C)CO)C[C@@H]2C)cc1 | / | 58* | 30 | -6
CC1=C(CO)C(=O)OC([C@@H](C)C2CC[C@H]3C4C[C@H]5O[C@]56[C@@H](O)C=CC(=O)[C@]6(C)C4CC[C@]23C)C1 (stereo partly drawn) | / | 103* | 49 | /
O=C(C[C@H]1C=C[C@H](NS(=O)(=O)c2ccc(F)cc2)[C@H](CO)O1)NCCN1CCCCC1 | / | / | / | 5
CC=Cc1ccc2n(c1=O)C[C@H]1[C@H](CO)[C@@H](C(=O)NC3CCC3)[C@@H]2N1C(=O)c1ccccn1 (mixture of isomers) | / | / | / | -3
C[C@@H]1CN([C@H](C)CO)C(=O)Cc2cc(NC(=O)Nc3ccc4c(c3)OCO4)ccc2O[C@H]1CN(C)C(=O)Nc1cccc2ccccc12 | / | / | / | -13
O=C(CN1c2ccccc2Sc2ccccc21)NNC(=O)Nc1cccc(Cl)c1 | 0 | 40 | 53* | /
Cc1oc(-c2cc(F)ccc2F)nc1CN1CCN(c2ncnc3ccccc23)CC1 | 0 | 52* | 28 | 5
O=C(OCC12CC3CC(CC(C3)C1)C2)c1ccc(NCc2cc(O)ccc2O)cc1 | / | 103* | -6 | 6
COc1ccc(-c2ccc([C@@H]3[C@@H](C#N)N[C@@H]3CO)cc2)cc1 | / | / | / | -11
Cc1cccc(S(=O)(=O)Nc2nc3ccccc3nc2Nc2ccc3c(c2)OCO3)c1 | 3 | 42 | 64* | 0
COc1cccc(CN(C)C(=O)c2cc(COc3c(F)cccc3F)on2)c1 | 4 | 25 | -41 | -38
C[C@H](CO)N1C[C@H](C)[C@H](CN(C)Cc2ccc(C(=O)O)cc2)Oc2ccc(NC(=O)CCC(F)(F)F)cc2CC1=O | / | / | / | 0
COc1ccc(-c2ocnc2C(=O)NCc2nn(-c3ccccc3)nc2C)cc1 | 0 | 50* | 39 | 18
COC(=O)CNc1n[nH]c(=S)[nH]c1=O | -1 | 0 | 9 | /
COc1ccccc1C(=O)NNC(=O)c1ccc(O)cc1 | / | 6 | -19 | 0
O=c1oc2c(O)c(O)cc3c(=O)oc4c(O)c(O)cc1c4c23 | 6 | 88* | 15 | /
COC(=O)C(=Cc1ccccc1[N+](=O)[O-])C(=O)OC | 3 | 69* | 11 | 4
CCCn1c(C)cc(C(=O)COc2ccc(-c3nnco3)cc2)c1C | 16* | 6 | 13 | -45
CCN1CCCC1CNC(=O)c1cc2c(C)nc3ccccc3c2o1 (stereo not drawn) | -3 | -16 | 7 | 5
O=C(NC[C@H]1[C@H](c2ccccc2)[C@H](CO)N1C(=O)Cc1ccncc1)C1CCC1 | / | / | / | -13
O=C(Nc1ccc(CN2CCOCC2)cc1)c1ccc(-c2cccc(Cl)c2)o1 | -2 | 57* | 45 | /
C=C1C(=O)O[C@@H]2C[C@@H](C)[C@@H]3C=CC(=O)[C@@]3(C)[C@@H](OC(C)=O)[C@H]12 | / | / | / | 103*
O=C(CSc1ccc(-c2nc3ccccc3[nH]2)cn1)Nc1ccc(S(=O)(=O)N2CCCC2)cc1 | -3 | 52* | 18 | -29
O=C(CSc1nn(-c2ccccc2)c(=S)s1)Nn1cnnc1 | 3 | 2 | -15 | /
O=C(Nc1ccc(N2CCOCC2)cc1)c1nc2ccccc2s1 | -1 | 40 | 55* | 29

Screening data: PubChem, several laboratories
